# For part of these data: Measured potencies and affinities stand elsewhere.
# What was measured:
# Design in all cases: scale not given: direction of the effect not stated beside the values
# [1] = biological target: Protein translocase subunit SecA (Escherichia coli (strain K12)) (UniProt P10408); assay: Assay to Identify E. coli SecA ATPase Inhibitors; type: functional; conditions: 30 µM
# [2] = biological target: T1, Ubiquitin-activating enzyme e1, putative (Leishmania donovani (strain BPK282A1)) (UniProt E9BSI1); assay: Leishmania donovani Ubiquitin Activating Enzyme (LdE1); type: functional; conditions: 30 µM
# T1 sequence (whole entry): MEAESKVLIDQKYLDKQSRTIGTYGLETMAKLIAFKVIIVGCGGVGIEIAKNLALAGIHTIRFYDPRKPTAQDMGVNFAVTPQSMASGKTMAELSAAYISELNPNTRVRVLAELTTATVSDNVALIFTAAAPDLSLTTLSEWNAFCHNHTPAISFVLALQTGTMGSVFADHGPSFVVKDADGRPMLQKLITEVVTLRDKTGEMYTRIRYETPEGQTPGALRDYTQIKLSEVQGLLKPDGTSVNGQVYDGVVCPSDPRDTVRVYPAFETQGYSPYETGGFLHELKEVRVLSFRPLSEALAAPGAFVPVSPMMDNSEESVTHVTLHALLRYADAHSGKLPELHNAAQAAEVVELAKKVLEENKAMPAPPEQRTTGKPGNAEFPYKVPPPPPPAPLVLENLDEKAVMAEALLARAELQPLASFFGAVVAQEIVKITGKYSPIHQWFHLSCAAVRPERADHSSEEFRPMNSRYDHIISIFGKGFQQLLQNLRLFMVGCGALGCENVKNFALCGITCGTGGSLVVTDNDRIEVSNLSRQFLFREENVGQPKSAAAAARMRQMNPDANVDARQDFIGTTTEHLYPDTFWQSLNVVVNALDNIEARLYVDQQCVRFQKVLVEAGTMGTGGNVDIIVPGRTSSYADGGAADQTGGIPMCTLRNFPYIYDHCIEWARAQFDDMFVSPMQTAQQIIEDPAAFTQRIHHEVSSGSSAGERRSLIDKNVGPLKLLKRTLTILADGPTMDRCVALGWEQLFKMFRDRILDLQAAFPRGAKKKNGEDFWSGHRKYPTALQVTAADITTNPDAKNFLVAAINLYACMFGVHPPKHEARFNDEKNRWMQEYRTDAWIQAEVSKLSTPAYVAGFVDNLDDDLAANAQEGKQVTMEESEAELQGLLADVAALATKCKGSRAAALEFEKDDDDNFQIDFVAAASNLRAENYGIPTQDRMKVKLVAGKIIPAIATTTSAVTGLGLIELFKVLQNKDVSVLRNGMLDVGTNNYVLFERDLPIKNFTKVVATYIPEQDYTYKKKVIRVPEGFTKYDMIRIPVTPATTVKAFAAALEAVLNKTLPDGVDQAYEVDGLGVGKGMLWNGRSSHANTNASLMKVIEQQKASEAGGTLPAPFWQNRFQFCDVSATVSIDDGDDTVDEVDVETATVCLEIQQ
# [3] = biological target: AMP-activated protein kinase, AMPK (Homo sapiens) (UniProt P54646+O43741+P54619+Q9UGJ0+Q9Y478+Q13131+Q9UGI9); assay: AMP-dependent Kinase enzyme assay. An in vitro enzyme assay that detects ADP turnover that is directly proportional to AMPK activity. This uses naive AMPK that is activated during the assay with MK-8722; type: functional; conditions: 30 µM
# [4] = biological target: Sialic acid-binding Ig-like lectin 9 (Homo sapiens) (UniProt Q9Y336); assay: Hs-Siglec9 ALPHAscreen SOP 20170721; conditions: 10 µM
# Trypanosoma cruzi = assay: Trypanosoma cruzi phosphomannomutase and mannose-1-phosphate guanylyltransferase assay; type: functional; conditions: 10 µM
# [5] = biological target: T2, Arginase-2, mitochondrial (Homo sapiens) (UniProt P78540); assay: in vitro enzyme assay to detect the production of urea directly proportional to the activity of Arginase II; type: functional; conditions: 33.3 µM; also: in the data most compounds retested in dose-response had high values
# T2 sequence (whole entry): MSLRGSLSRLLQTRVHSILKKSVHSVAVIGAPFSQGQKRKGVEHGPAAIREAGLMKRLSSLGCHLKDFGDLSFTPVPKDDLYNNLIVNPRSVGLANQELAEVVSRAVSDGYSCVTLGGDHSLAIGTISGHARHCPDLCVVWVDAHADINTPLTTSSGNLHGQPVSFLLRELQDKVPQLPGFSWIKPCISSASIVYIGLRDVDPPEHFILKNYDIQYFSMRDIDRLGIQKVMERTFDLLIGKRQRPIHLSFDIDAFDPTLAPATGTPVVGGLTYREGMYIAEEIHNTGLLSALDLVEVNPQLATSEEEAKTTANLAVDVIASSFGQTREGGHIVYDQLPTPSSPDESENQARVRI
# [6] = biological target: T3, Proteasome subunit beta (Trypanosoma cruzi) (UniProt O96673); assay: Trypanosoma cruzi proteasome chymotrypsin-like activity (TcProtChymo) assay.; also: in the data most compounds retested in dose-response had high values; type: functional; conditions: 9.37 µM
# T3 sequence (whole entry): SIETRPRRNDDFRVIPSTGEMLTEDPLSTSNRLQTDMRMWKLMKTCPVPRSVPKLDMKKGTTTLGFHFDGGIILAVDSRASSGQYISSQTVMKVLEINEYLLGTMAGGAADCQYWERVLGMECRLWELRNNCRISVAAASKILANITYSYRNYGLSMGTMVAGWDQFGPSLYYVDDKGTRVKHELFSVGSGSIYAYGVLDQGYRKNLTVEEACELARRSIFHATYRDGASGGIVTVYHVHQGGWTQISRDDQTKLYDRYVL
# Homo sapiens = species: Homo sapiens; assay: To identify inhibition of the IFN signalling (Jak-Stat) pathway via expression of an eGFP reporter gene under the control of an IFN-stimulated response element (ISRE) containing MxA promoter.; type: functional; conditions: 30 µM
# [7] = biological target: T4, Tyrosyl-tRNA synthetase, putative (Trypanosoma cruzi (strain CL Brener)) (UniProt Q4DSP6); assay: Trypanosoma cruzi tyrosyl tRNA synthetase (TcYRS) _High Tyrosine SOP; type: functional; conditions: 30 µM; also: in the data most compounds retested in dose-response had high values
# T4 sequence (whole entry): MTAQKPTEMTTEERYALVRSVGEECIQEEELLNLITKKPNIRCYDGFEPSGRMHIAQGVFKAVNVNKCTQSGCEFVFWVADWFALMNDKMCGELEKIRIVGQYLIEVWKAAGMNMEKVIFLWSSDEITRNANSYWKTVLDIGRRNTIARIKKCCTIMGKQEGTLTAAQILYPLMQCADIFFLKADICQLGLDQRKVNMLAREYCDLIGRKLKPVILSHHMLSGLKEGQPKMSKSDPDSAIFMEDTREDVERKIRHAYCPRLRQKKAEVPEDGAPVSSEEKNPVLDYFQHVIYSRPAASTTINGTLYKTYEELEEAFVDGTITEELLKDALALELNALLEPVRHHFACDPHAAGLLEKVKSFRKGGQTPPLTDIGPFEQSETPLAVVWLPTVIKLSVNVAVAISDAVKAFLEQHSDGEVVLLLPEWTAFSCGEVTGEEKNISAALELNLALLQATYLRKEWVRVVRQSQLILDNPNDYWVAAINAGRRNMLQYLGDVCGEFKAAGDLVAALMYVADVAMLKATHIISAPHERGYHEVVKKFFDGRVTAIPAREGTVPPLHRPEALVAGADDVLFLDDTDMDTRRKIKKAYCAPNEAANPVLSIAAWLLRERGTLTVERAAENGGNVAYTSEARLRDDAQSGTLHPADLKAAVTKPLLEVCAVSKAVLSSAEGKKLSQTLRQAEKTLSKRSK
# [8] = biological target: T4, Tyrosyl-tRNA synthetase, putative (Trypanosoma cruzi (strain CL Brener)); assay: Trypanosoma cruzi tyrosyl tRNA synthetase (TcYRS) SOP; type: functional; conditions: 30 µM
# [9] = biological target: Chromo domain-containing protein 1 (Saccharomyces cerevisiae (strain ATCC 204508 / S288c) (Baker's yeast)) (UniProt P32657); assay: ScCHD-1 Enzyme Inhibition Assay; type: functional; conditions: 30 µM; also: in the data most compounds retested in dose-response had high values
# Chromo domain-containing protein 1 (Saccharomyces cerevisiae (strain ATCC 204508 / S288c) (Baker's yeast)), sequence (P32657 whole entry, the tested form may be a part): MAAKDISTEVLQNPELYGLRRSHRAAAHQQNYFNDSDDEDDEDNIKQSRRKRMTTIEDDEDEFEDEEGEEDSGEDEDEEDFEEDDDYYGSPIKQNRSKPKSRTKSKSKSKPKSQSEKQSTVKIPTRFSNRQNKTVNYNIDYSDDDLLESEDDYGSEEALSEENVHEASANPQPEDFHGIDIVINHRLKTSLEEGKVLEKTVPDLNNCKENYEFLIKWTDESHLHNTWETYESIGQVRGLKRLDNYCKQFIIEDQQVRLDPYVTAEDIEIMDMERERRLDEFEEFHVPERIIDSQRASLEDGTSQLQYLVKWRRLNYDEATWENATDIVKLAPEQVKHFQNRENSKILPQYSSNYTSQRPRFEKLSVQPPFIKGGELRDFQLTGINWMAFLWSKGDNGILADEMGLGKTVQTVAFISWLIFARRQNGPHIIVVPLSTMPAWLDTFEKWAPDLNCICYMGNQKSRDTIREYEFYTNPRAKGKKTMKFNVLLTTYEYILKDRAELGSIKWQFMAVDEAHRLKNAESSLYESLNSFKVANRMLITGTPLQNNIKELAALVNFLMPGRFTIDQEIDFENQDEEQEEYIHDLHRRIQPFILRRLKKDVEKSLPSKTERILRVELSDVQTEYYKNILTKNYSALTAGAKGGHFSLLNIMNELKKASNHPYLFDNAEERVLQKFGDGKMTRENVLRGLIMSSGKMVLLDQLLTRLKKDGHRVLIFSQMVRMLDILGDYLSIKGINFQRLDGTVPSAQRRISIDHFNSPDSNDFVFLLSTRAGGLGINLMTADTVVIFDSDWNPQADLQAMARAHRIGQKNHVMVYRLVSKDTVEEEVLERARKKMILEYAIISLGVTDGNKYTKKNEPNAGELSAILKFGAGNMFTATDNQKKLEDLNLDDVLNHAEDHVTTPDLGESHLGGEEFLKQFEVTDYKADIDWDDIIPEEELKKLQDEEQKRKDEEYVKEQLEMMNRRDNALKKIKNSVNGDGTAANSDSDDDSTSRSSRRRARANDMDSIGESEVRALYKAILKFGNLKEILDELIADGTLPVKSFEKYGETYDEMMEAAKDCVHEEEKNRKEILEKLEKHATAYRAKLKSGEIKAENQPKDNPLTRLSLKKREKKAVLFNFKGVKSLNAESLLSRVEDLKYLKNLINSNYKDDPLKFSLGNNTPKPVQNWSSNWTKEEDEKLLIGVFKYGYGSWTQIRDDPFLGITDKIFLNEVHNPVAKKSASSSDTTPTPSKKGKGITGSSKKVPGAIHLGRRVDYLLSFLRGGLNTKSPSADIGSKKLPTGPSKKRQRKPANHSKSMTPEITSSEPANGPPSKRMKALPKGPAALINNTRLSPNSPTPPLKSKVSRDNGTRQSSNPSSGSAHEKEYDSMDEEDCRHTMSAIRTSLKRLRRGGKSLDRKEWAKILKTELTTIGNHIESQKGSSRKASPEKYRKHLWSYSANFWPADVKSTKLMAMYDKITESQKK
# Protein translocase subunit SecA (Escherichia coli (strain K12)), sequence (P10408 whole entry): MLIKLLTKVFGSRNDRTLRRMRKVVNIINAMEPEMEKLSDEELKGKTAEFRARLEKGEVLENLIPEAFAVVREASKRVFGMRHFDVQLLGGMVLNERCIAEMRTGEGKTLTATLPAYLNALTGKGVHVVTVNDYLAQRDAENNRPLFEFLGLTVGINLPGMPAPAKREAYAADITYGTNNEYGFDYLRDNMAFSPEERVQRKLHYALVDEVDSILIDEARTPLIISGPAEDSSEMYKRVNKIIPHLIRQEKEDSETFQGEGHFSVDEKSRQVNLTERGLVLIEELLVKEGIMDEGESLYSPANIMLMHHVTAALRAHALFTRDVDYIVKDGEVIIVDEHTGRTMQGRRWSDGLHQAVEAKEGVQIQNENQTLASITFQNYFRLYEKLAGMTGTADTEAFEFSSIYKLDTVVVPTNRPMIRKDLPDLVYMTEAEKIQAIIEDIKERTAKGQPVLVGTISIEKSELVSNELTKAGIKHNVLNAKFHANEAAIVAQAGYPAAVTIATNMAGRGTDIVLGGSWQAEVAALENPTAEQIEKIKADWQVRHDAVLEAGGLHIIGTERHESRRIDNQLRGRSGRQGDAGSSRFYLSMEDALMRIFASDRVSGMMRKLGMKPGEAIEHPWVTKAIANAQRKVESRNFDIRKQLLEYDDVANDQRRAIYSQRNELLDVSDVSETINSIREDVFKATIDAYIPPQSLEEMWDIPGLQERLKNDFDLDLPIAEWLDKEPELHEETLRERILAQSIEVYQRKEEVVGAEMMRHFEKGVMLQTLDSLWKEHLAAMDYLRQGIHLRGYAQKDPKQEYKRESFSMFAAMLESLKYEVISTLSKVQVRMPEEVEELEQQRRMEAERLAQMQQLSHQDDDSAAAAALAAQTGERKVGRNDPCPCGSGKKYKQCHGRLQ
# Sialic acid-binding Ig-like lectin 9 (Homo sapiens), sequence (Q9Y336 whole entry): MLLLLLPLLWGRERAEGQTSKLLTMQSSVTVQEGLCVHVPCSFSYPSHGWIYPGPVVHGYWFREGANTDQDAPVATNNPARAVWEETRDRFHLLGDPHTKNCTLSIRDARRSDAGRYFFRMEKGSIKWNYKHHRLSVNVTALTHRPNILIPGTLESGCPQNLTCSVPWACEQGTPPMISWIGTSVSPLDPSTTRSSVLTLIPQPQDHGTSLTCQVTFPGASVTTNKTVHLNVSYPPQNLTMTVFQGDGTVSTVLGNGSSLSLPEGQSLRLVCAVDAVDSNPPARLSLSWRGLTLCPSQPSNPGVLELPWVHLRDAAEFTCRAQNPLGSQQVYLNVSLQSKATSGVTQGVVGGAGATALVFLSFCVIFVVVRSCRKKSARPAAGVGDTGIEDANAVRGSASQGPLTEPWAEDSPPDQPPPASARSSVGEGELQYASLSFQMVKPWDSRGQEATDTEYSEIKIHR
Structure (SMILES),Percent Effect [1] [%],Percent Effect [2] [%],Percent Effect [3] [%],Percent Effect [4] [%],Percent Effect (Trypanosoma cruzi) [%],Percent Effect [5] [%],Percent Effect [6] [%],Percent Effect (Homo sapiens) [%],Percent Effect [7] [%],Percent Effect [8] [%],Percent Effect [9] [%]
COc1ccc(C2=C(C)C(N3CCc4ccccc4C3)=NS2(=O)=O)cc1,-1.81,-7.79,1.57,-18,3.45,4.52,13.1,9.07,-122,-39.7,79.2
CSC(C)C(=O)N1CCCN(Cc2cnn(C(C)C)c2)CC1 (stereo unspecified),1.59,21.6,-6.76,-4.41,-10.3,2,19.1,7.04,8.37,11.1,-4.54
Cc1cnn(C2CN(Cc3nc(-c4ccco4)no3)C2)c1,-7.03,13,26.4,11.1,0.374,-0.356,5.41,10.2,10.7,19.5,-2.84
Cn1ncc2c(N3CCN(C(N)=O)CC3)nc(C3CCCC3)nc21,-1.31,1.39,27.7,-4.81,-7.29,0.883,18.4,25.9,1.05,-7.69,-4.35
CCn1nc(C(=O)N2CCCC(n3cncn3)C2)ccc1=O (stereo unspecified),-3.67,5.2,7.01,5.16,6.76,2.74,9.78,-15.3,0.952,11.8,-10.3
O=C(CCc1ccccc1)N1CCn2cc(Cn3cncn3)nc2C1,-2.68,0,5.15,7.21,-3.45,-3.23,14.6,22.4,1.06,-1.28,1.43
CC1=N[C@@]2(CC[C@@H]3CN(CC(=O)N(C)C)C[C@@H]32)C(=O)N1CC(C)C,3.62,12,42.2,1.63,-8.25,-20.6,9.43,24.2,1.06,0,-8.72
COc1cccc2c1ccn2CCNC(=O)C(C)C,-1.68,20,0.539,3.44,0.393,-1.94,18.5,26.9,7.41,12.8,-3.78
COc1cccc(CNc2c(C)cnc3c2c(=O)n(C)c(=O)n3C)c1,-2.5,16.4,-3.93,-14.8,2.35,0.909,15.4,21.6,3.23,20,-6.85
Cc1csc(C2CCCN(C(=O)c3cnc4n[nH]c(C)c4c3)C2)n1 (stereo unspecified),-3.7,10.8,-5.48,6.11,2.36,-2,2.7,16.8,7.39,18.5,-8.83
CCc1nnc2n1CCN(C(=O)c1cc3cc(F)ccc3[nH]1)C2,-3.51,0,21,11.1,4.68,-1.78,2.37,-24.4,7.77,24.4,-11.3
CC(O)CNC(=O)NCc1ccc(N2CCNC(=O)C2)cc1 (stereo unspecified),-3.56,20.8,-9.88,10.6,2.06,-0.712,4.73,-4.97,11.7,21.9,-11.2
Cc1cc(NC(=O)NCC(O)c2ccc(Cl)cc2Cl)n(C)n1 (stereo unspecified),-2.82,-2.63,1.15,8.57,0.376,-0.383,-2.17,-20.8,-0.49,-75.6,-5.69
Cc1cccc(CNC(=O)CNc2cc(CO)ccc2Cl)c1,-6.11,2.63,4.86,-0.518,-1.27,1.18,11,-4.91,4.25,7.79,-2.84
NC(=O)c1csc(C(=O)N2CCCC(n3ccnc3)C2)c1 (stereo unspecified),-5.24,3.8,5.04,3,2.56,1.5,7.72,-1.55,4.17,15.2,-9.55
CCc1noc(C(C)N(C)CC(=O)Nc2c(C)cccc2C)n1 (stereo unspecified),1.06,11,6.59,4.7,4.31,16.8,8.7,-3.6,4.3,15,-7.1
Cc1nnc(N2CCCC3(CN(Cc4ccc(C)s4)CCO3)C2)o1 (stereo unspecified),0.137,5.48,-2.15,8.14,3.97,-5.19,13.1,-2.59,2.08,6.17,-3.69
Clc1ccc(-n2cc(CNC3CCc4ncnn4C3)cn2)cc1 (stereo unspecified),-0.3,1.27,7.38,3.29,-2.36,1.5,10.6,7.5,2.08,10.1,-1.43
CC(C)c1cc(NC(=O)c2ccc(C(=O)NC(C)(C)C)cc2)[nH]n1,-6.52,23.4,112,-4.38,-3,0.712,0.169,53,6.8,24.4,-4.07
O=C(NCCn1ccc(-c2ccccn2)n1)c1ccncc1,-1.48,8.22,-7.04,17.5,6.46,-3.18,9.94,4.13,2.15,10,-3.21
Cn1cc(CN2CCn3cc(CNC(=O)c4cccn4C)nc3C2)cn1,-0.61,0,12.6,0.00498,-0.394,-0.699,-4.32,3.52,4.25,6.41,5.91
